Data taken from PubChem BioAssay AID1159580 (chemical genetic matrix, 2015).
The whole screen tested about 5,500 compounds, of which about 2,000 (36%) were called active. Another 18% or so got no clear call; they are omitted. Cut-off read from the data, not from the text of the source: active = normalized growth mostly below about 0.91 (no sharp cut-off); inconclusive = no clear call, values can overlap the other calls; inactive = mostly above about 0.92. Some of the results follow.

Experiment: chemical genetic growth profiling, strain panel (AID 1159580);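 note: tested at 20 µM; growth read once vehicle control cultures reached saturation at 30 °C; 1 = growth at the plate median or of vehicle wells; lower values mean less growth of the strain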
Conditions: growth OD

Measured: normalized growth

CC1=C(/C=C/C(C)=C/C=C/C(C)=C/C=C/C=C(C)/C=C/C=C(C)/C=C/C23OC2(C)CC(O)CC3(C)C)C(C)(C)CC(O)C1 (configuration not stated)
inactive: S. cerevisiae deletion strains, locus YBR021W, strain FUR4, hits give low values 1 | S. cerevisiae deletion strains, locus YBR229C, strain ROT2, hits give low values 1.01 | S. cerevisiae deletion strains, locus YCL029C, strain bik1, hits give low values 1.02 | S. cerevisiae deletion strains, locus YDL035C, strain GPR1, hits give low values 1.01 | S. cerevisiae deletion strains, locus YDL074C, strain BRE1, hits give low values 1.03 | S. cerevisiae deletion strains, locus YDL101C, strain DUN1, hits give low values 1.01 | S. cerevisiae deletion strains, locus YDL185W, strain tfp1, hits give low values 1 | S. cerevisiae deletion strains, locus YDL192W, strain arf1, hits give low values 1 | S. cerevisiae deletion strains, locus YDR101C, strain arx1, hits give low values 1.01 | S. cerevisiae deletion strains, locus YDR162C, strain NBP2, hits give low values 0.997 | S. cerevisiae deletion strains, locus YDR318W, strain mcm21, hits give low values 1.01 | S. cerevisiae deletion strains, locus YDR388W, hits give low values 1.01 | S. cerevisiae deletion strains, locus YDR502C, strain sam2, hits give low values 1.02 | S. cerevisiae deletion strains, locus YEL061C, strain CIN8, hits give low values 1.01 | S. cerevisiae deletion strains, locus YER110C, hits give low values 1.02 | S. cerevisiae deletion strains, locus YER155C, strain BEM2, hits give low values 1.01 | S. cerevisiae deletion strains, locus YER167W, strain BCK2, hits give low values 1.02 | S. cerevisiae deletion strains, locus YGL078C, strain dbp3, hits give low values 0.995 | S. cerevisiae deletion strains, locus YGL086W, strain mad1, hits give low values 1.05 | S. cerevisiae deletion strains, locus YGL248W, strain PDE1, hits give low values 1 | S. cerevisiae deletion strains, locus YGR135W, strain pre9, hits give low values 0.982 | S. cerevisiae deletion strains, locus YGR252W, strain gcn5, hits give low values 0.987 | S. cerevisiae deletion strains, locus YHR030C, strain SLT2, hits give low values 1.01 | S. cerevisiae deletion strains, locus YHR079C, strain IRE1 (second series), hits give low values 1 | S. cerevisiae deletion strains, locus YHR094C, strain hxt1, hits give low values 1.01 | S. cerevisiae deletion strains, locus YHR129C, strain ARP1, hits give low values 1.02 | S. cerevisiae deletion strains, locus YHR200W, strain rpn10, hits give low values 1.01 | S. cerevisiae deletion strains, locus YIL066C, strain RNR3, hits give low values 1.01 | S. cerevisiae deletion strains, locus YIL073C, strain SPO22, hits give low values 1.1 | S. cerevisiae deletion strains, locus YIL125W, strain kgd1, hits give low values 1.01 | S. cerevisiae deletion strains, locus YIR030C, strain dcg1, hits give low values 1.01 | S. cerevisiae deletion strains, locus YJL095W, strain BCK1, hits give low values 0.998 | S. cerevisiae deletion strains, locus YJL134W, strain LCB3, hits give low values 1.01 | S. cerevisiae deletion strains, locus YJL168C, strain set2, hits give low values 1.01 | S. cerevisiae deletion strains, locus YJL187C, strain SWE1 (second series), hits give low values 1 | S. cerevisiae deletion strains, locus YJR043C, strain POL32, hits give low values 0.999 | S. cerevisiae deletion strains, locus YKL009W, strain mrt4, hits give low values 1.03 | S. cerevisiae deletion strains, locus YKL068W, hits give low values 1 | S. cerevisiae deletion strains, locus YKL085W, strain MDH1 (second series), hits give low values 1.01 | S. cerevisiae deletion strains, locus YKL085W, strain MDH1, hits give low values 1.01 | S. cerevisiae deletion strains, locus YKL190W, strain CNB1, hits give low values 1.01 | S. cerevisiae deletion strains, locus YKR001C, strain vps1, hits give low values 1.04 | S. cerevisiae deletion strains, locus YLR039C, strain RIC1, hits give low values 1.01 | S. cerevisiae deletion strains, locus YLR058C, strain SHM2, hits give low values 1.01 | S. cerevisiae deletion strains, locus YLR102C, strain apc9, hits give low values 1.02 | S. cerevisiae deletion strains, locus YLR262C, strain YPT6, hits give low values 0.973 | S. cerevisiae deletion strains, locus YLR268W, strain sec22, hits give low values 1.02 | S. cerevisiae deletion strains, locus YLR330W, strain CHS5, hits give low values 1.02 | S. cerevisiae deletion strains, locus YLR342W, strain FKS1 (second series), hits give low values 1.06 | S. cerevisiae deletion strains, locus YLR371W, strain rom2, hits give low values 1.01 | S. cerevisiae deletion strains, locus YLR418C, strain cdc73, hits give low values 1 | S. cerevisiae deletion strains, locus YML016C, strain PPZ1, hits give low values 1.01 | S. cerevisiae deletion strains, locus YML032C, strain rad52, hits give low values 1 | S. cerevisiae deletion strains, locus YML124C, strain tub3, hits give low values 1 | S. cerevisiae deletion strains, locus YMR078C, strain ctf18, hits give low values 1.02 | S. cerevisiae deletion strains, locus YMR223W, strain ubp8, hits give low values 1.01 | S. cerevisiae deletion strains, locus YMR263W, strain SAP30, hits give low values 1.01 | S. cerevisiae deletion strains, locus YMR307W, strain GAS1, hits give low values 1.02 | S. cerevisiae deletion strains, locus YNL067W, strain RPL9B, hits give low values 1 | S. cerevisiae deletion strains, locus YNL153C, strain GIM3, hits give low values 0.994 | S. cerevisiae deletion strains, locus YNL233W, strain BNI4, hits give low values 1.02 | S. cerevisiae deletion strains, locus YNL250W, strain rad50, hits give low values 1.01 | S. cerevisiae deletion strains, locus YNL271C, strain bni1, hits give low values 1 | S. cerevisiae deletion strains, locus YNL298W, strain CLA4, hits give low values 0.991 | S. cerevisiae deletion strains, locus YNL307C, strain MCK1, hits give low values 1.01 | S. cerevisiae deletion strains, locus YNL322C, strain KRE1, hits give low values 1.01 | S. cerevisiae deletion strains, locus YNR052C, strain pop2, hits give low values 1 | S. cerevisiae deletion strains, locus YOL006C, strain TOP1, hits give low values 1.11 | S. cerevisiae deletion strains, locus YOL012C, strain htz1 0.925 | S. cerevisiae deletion strains, locus YOL147C, strain pex11, hits give low values 1.01 | S. cerevisiae deletion strains, locus YOR061W, strain CKA2, hits give low values 1.02 | S. cerevisiae deletion strains, locus YOR069W, strain VPS5, hits give low values 1.02 | S. cerevisiae deletion strains, locus YOR136W, strain idh2, hits give low values 1 | S. cerevisiae deletion strains, locus YOR144C, strain elg1, hits give low values 0.998 | S. cerevisiae deletion strains, locus YOR184W, strain ser1, hits give low values 1.03 | S. cerevisiae deletion strains, locus YOR316C, strain cot1, hits give low values 1.03 | S. cerevisiae deletion strains, locus YPR119W, strain clb2, hits give low values 0.994 | S. cerevisiae deletion strains, locus YPR141C, strain kar3, hits give low values 1.01 | S. cerevisiae deletion strains, locus YPR163C, strain tif3, hits give low values 1.01 | S. cerevisiae deletion strains, locus YPR167C, strain met16, hits give low values 1.01 | S. cerevisiae deletion strains, strain wtn01, hits give low values 1.02 | S. cerevisiae strains, strain wild type, hits give low values 1.01
